Results published in PubChem BioAssay AID624330 (Southern Research Specialized Biocontainment Screening …, 2012).
In all, about 340,000 compounds went through this assay and about 2,100 (0.62%) were called active. The list is a sample of the results. Measured potencies and affinities stand elsewhere. Values without a mark were called inactive.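 Rule for the calls: active = first-screen hits whose inhibition reached a set limit at any dose in the follow-up dose series; inconclusive = inhibition above the set first-screen limit but never retested; inactive = the rest.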

These molecules were tested against Rac GTPase-activating protein 1 (Homo sapiens) (UniProt Q9H0H5) (assay: MgcRacGAP GTPase-activating activity inhibitors, confirmation, biochemical, ADP Hunter fluorescence, primary and confirmatory (AID 624330;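 note: fluorescence reports GDP produced by GAP-driven GTP hydrolysis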)). Conditions: MgcRacGAP-stimulated Rac1 GTP hydrolysis, at 30 µM, stronger effect = higher value, GST-tagged Rac1 F28L mutant substrate.
Rac GTPase-activating protein 1 (Homo sapiens), sequence (Q9H0H5 whole entry, looked up): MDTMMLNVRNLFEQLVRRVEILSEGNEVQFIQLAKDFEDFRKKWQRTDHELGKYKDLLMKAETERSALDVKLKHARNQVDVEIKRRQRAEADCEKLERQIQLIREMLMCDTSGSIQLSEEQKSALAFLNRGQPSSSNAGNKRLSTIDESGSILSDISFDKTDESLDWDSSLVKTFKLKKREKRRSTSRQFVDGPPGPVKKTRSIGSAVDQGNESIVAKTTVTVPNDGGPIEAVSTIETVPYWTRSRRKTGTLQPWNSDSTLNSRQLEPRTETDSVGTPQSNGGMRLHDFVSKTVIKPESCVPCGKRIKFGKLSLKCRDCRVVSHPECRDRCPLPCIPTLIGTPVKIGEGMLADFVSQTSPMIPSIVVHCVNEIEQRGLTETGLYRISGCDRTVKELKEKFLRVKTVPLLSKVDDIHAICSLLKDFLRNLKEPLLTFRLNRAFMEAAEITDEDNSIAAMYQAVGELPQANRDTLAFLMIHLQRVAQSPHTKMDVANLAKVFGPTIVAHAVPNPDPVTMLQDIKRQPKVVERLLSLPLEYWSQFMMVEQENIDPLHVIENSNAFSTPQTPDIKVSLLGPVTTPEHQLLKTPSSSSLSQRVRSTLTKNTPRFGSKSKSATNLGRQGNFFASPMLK

SMILES | inhibition
S=C(N/N=C/c1ccc(Cl)cc1)N1CCOCC1 | 0.9%
O=S(=O)(c1ccc(Cl)c(NC(=S)N/N=C/c2c(F)cccc2F)c1)N1CCOCC1 | 9.48%
O=[N+]([O-])c1cc(Cl)cc(/C=N/NC(=S)Nc2cc(S(=O)(=O)N3CCOCC3)ccc2Cl)c1O | 10%
Cc1ccc(/C=N/NC(=S)N2CCOCC2)cc1 | 4.05%
N#Cc1ccccc1NS(=O)(=O)c1cc2c3c(c1)CCC(=O)N3CCC2 | -1.72%
COc1cc(NC(=O)CCN2CCN(CCO)CC2)cc(OC)c1 | 4.08%
OC(CNCC1COc2ccccc2O1)COc1ccccc1F (stereo unspecified) | 8.38%
OC(CNCC1COc2ccccc2O1)COc1ccc(Cl)cc1 (stereo unspecified) | 6.5%
Cc1ccc2nc(C)cc(C(=O)N3CCCC(CO)(Cc4ccccc4C)C3)c2c1 (stereo unspecified) | 8.23%
CN(C)c1ccc(CCc2ccc(N)cc2)cc1 | 31.6%
CN(C)c1ccc(CN(C)C2CCCCC2)cc1 | 7.28%
COc1ccc(C(CCNCc2ccc(OC(C)C)cc2)c2ccccc2OC)cc1 (stereo unspecified) | 7.13%
Cc1c(N2C(=O)/C(=C/c3ccccc3)SC2=S)c(=O)n(-c2ccccc2)n1C | 6.19%
Cc1c(N2C(=O)/C(=C\c3ccccc3O)SC2=S)c(=O)n(-c2ccccc2)n1C | 3.93%
O=C1NC(=Nc2ccccc2)S/C1=C\c1ccccc1 | 3.51%
COc1cc(/C=C2\SC(=Nc3ccc(O)cc3)NC2=O)cc(OC)c1O | 27.1%
Cc1c(N=C2C(=O)Nc3ccccc32)c(=O)n(-c2ccccc2)n1C | 1.01%
CCc1ccc(N=C2NC(=O)/C(=C/c3cc(OC)c(O)c(OC)c3)S2)cc1 | 14.6%
Cn1c(SCC(=O)NCc2cccs2)nnc1-c1ccncc1 | 5.96%
O=C(NCc1cc(C(F)(F)F)ccc1Cl)c1cccc2c1C(=O)c1ccc(N3CCCCC3)cc1S2(=O)=O | 5.32%
COC(=O)C1CC2=C(CCCC2=O)NC1=O (stereo unspecified) | 5.59%

SMILES | inhibition
COc1ccc(O)c(-c2cc(-c3cccc(Br)c3)n[nH]2)c1 | 10.7%
COc1ccc(NC(=O)C2CCN(C(=O)Cc3ccccc3)CC2)c(OC)c1 | 8.8%
C/C(=N\NS(C)(=O)=O)c1ccc(C)cc1 | 5.59%
Cc1cccc(C(=O)Nc2ccc(C(=O)N/N=C/c3ccco3)cc2)c1 | 1.6%
CN(Cc1ccc(Cl)cc1Cl)C(=O)C1CSC2(C)CCC(=O)N12 (stereo unspecified) | 7.87%
O=S(=O)(/N=C(/Nc1nccs1)c1ccc(F)cc1)c1ccccc1 | -7.34%
COc1cccc(OC)c1OCCN1CCCC1 | -3.59%
COc1cccc(OC)c1OCCCCCCN1CCN(C)CC1 | 4.56%
COc1cccc(OC)c1OCCCCN1CCCCC1 | 19.4%
Cc1cccc(C)c1OCCCN1CCOCC1 | 9.47%
O=[N+]([O-])c1ccc(/C=N\N2CCN(Cc3ccccc3Cl)CC2)cc1 | 10%
CC(=O)N1c2ccc(S(=O)(=O)NCCC(=O)NC3CCC(C)CC3)cc2CC1C (stereo unspecified) | 6.14%
O=C(CSCC(=O)OCC(=O)c1ccc(Br)cc1)Nc1ccc(Br)cc1 | 2.71%
C=CCn1c(C)cc(C(=O)COC(=O)CCc2cc(OC)c(OC)c(OC)c2)c1C | 1.52%
COc1ccccc1NS(=O)(=O)c1ccc(C(=O)NCC(c2ccco2)N2CCCCC2)cc1 (stereo unspecified) | -5.8%
Cc1ccc(C(C)C)c(OCCCN(C)Cc2ccccc2)c1 | 13%
Cc1cc(C)c(OCCN(C)Cc2ccccc2)c(Br)c1 | 9.5%
Cc1ccc(Cl)c(OCCCCN(C)Cc2ccccc2)c1 | 26.2%
Cc1cc(C)c(C)c(OCCCCN(C)Cc2ccccc2)c1 | 26.2%
COc1ccc(-c2c[n+]3c4n2CCCCC4=C(c2ccccc2)C3)cc1 | 8.53%
CCOC(=O)C1CCN(C(=O)CN2C(=O)c3cccnc3Oc3ccccc32)CC1 | 6.53%

SMILES | inhibition
COc1ccc(NC(=O)CCNS(=O)(=O)c2ccc3c(c2)CC(C)N3C(=O)C2CC2)cc1 (stereo unspecified) | 8.6%
COc1ccc(-c2cc(C(=O)N(C)Cc3ccc(F)cc3)c3ccccc3n2)cc1OC | 9.06%
CCSc1nnc([C@H](Cc2c[nH]c3ccccc23)NC(=O)OC(C)(C)C)o1 | 5.34%
Cc1ccc(NCCC(=O)c2cccs2)cc1Cl | -0.47%
COc1ccc(NC(=O)CCC(=O)c2cccs2)cc1Cl | 1.13%
Cc1ccc(OC(=O)C(F)(F)F)c2c1NCCC2 | 22.1%
O=C1CCNc2c(Cl)cc(Cl)cc21 | -0.57%
COCc1[nH][nH]c(=O)c1C=Nc1ccc(Cl)cc1 | 8.52%
Cc1ccc(N(CC(=O)Nc2ccccc2-c2ccccc2)S(=O)(=O)c2ccccc2)cc1 | 1.42%
O=C1Nc2ccccc2/C1=N/N=C/c1cccc(O)c1 | -0.92%
COc1ccc(O)c(/C=N/N=C2/C(=O)Nc3ccccc32)c1 | 10.2%
C#CCOCCOCCOCCNc1nc(N2CCN(C(=O)[C@H](Cc3ccc(O)cc3)n3cc([C@@H](N)C(C)CC)nn3)CC2)nc(N2CCN(C(=O)[C@H](Cc3cc4ccccc4[nH]3)n3cc([C@@H](N)C(C)CC)nn3)CC2)n1 (stereo partly specified) | 7.82%
O=C(Nc1ccccc1)c1ccc2nc(-c3ccco3)c(-c3ccco3)nc2c1 | 14.3%
O=C(c1ccccc1)c1ccc2nc(-c3ccco3)c(-c3ccco3)nc2c1 | 25.8%
CCc1cccc(C)c1NC(=O)c1cccc(N(C)C)c1 | 23.8%
Cc1cc(=O)[nH]c2cc(O)ccc12 | 5.17%
CCCCCCCCC1=NCCc2c1[nH]c1ccccc21 | 12.8%
CCOCCc1nnc(NC(=O)Cc2c(F)cccc2Cl)s1 | -4.41%
NC(=O)c1ncn([C@@H]2O[C@H](CNCc3ccccc3OCc3ccc(Cl)cc3Cl)[C@@H](O)[C@H]2O)n1 | -6.96%
